Assay results taken from PubChem BioAssay (NCI).
This is part of a sample that, as a whole, favours compounds with a hit. Of some 83,000 tested, about 20% had one in any assay.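 Testing used 96-well plates and a 48-hour single-concentration exposure. Example: -40 means 40% of the starting cells died.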

How the values were obtained:
Assay in all cases: NCI-60 one-dose screen, 48 h (100 = growth as untreated, 0 = no growth, -100 = all killed); active = growth percent below 10; inactive = the rest
SK-MEL-2 melanoma = details: 10 µM
EKVX NSCLC = details: 10 µM
SN12C renal = details: 10 µM
UO-31 renal = details: 10 µM
TK-10 renal = details: 10 µM unless noted
ACHN renal = details: 10 µM
CAKI-1 renal = details: 10 µM
A498 renal = details: 10 µM
CCRF-CEM leukemia = details: 10 µM
MOLT-4 leukemia = details: 10 µM
SR leukemia = details: 10 µM
RPMI-8226 leukemia = details: 10 µM
OVCAR-8 ovarian = details: 10 µM
OVCAR-5 ovarian = details: 10 µM
OVCAR-4 ovarian = details: 10 µM
SK-OV-3 ovarian = details: 10 µM
IGROV1 ovarian = details: 10 µM
HS 578T breast = details: 10 µM
NCI/ADR-RES ovarian = details: 10 µM
OVCAR-3 ovarian = details: 10 µM

Measured: growth

O=C(O)CCCCNC(=O)c1ccccc1
inactive: SK-MEL-2 melanoma 113% | EKVX NSCLC 103% | SN12C renal 115% | UO-31 renal 100% | TK-10 renal 101% | ACHN renal 115% | CAKI-1 renal 107% | A498 renal 91.4% | CCRF-CEM leukemia 110% | MOLT-4 leukemia 106% | SR leukemia 95.7% | RPMI-8226 leukemia 103% | OVCAR-8 ovarian 108% | OVCAR-5 ovarian 116% | OVCAR-4 ovarian 108% | SK-OV-3 ovarian 97.9% | IGROV1 ovarian 108% | HS 578T breast 108% | NCI/ADR-RES ovarian 94.8%

CC1(C)N=C(N)N=C(N)N1c1cccc(Br)c1
inactive: SK-MEL-2 melanoma 65.3% | EKVX NSCLC 45.1% | SN12C renal 37.3% | UO-31 renal 50.2% | TK-10 renal 51.7% | ACHN renal 30.2% | CAKI-1 renal 70% | A498 renal 104% | CCRF-CEM leukemia 36.1% | MOLT-4 leukemia 41.4% | SR leukemia 49.4% | RPMI-8226 leukemia 43.9% | OVCAR-8 ovarian 33.1% | OVCAR-4 ovarian 49.7% | SK-OV-3 ovarian 44.3% | IGROV1 ovarian 54.9% | OVCAR-3 ovarian 52.8%

O=C1N(C[P+](c2ccccc2)(c2ccccc2)c2ccccc2)CCCN1C[P+](c1ccccc1)(c1ccccc1)c1ccccc1
inactive: SK-MEL-2 melanoma 122% | EKVX NSCLC 97% | SN12C renal 97.3% | UO-31 renal 87.1% | TK-10 renal 106% | ACHN renal 97.1% | CAKI-1 renal 89.4% | A498 renal 85.5% | CCRF-CEM leukemia 107% | MOLT-4 leukemia 97.7% | SR leukemia 89% | RPMI-8226 leukemia 115% | OVCAR-8 ovarian 99.5% | OVCAR-5 ovarian 110% | OVCAR-4 ovarian 107% | IGROV1 ovarian 98% | OVCAR-3 ovarian 101% | HS 578T breast 99.8% | NCI/ADR-RES ovarian 111%

Cc1ccc(N)cc1[N+](=O)[O-]
inactive: SK-MEL-2 melanoma 128% | EKVX NSCLC 113% | SN12C renal 109% | UO-31 renal 83.3% | TK-10 renal 107% | ACHN renal 108% | CAKI-1 renal 102% | A498 renal 117% | CCRF-CEM leukemia 84.6% | MOLT-4 leukemia 76.3% | SR leukemia 115% | RPMI-8226 leukemia 116% | OVCAR-8 ovarian 103% | OVCAR-5 ovarian 116% | OVCAR-4 ovarian 83.3% | IGROV1 ovarian 110% | OVCAR-3 ovarian 115% | HS 578T breast 113% | NCI/ADR-RES ovarian 102%

O=C(c1ccc(Cl)cc1)c1ccccc1Cl
inactive: SK-MEL-2 melanoma 103% | EKVX NSCLC 96.9% | SN12C renal 94.7% | UO-31 renal 72.2% | TK-10 renal 90.9% | ACHN renal 95% | CAKI-1 renal 88% | A498 renal 126% | CCRF-CEM leukemia 90.5% | MOLT-4 leukemia 87.1% | SR leukemia 95.9% | RPMI-8226 leukemia 82.8% | OVCAR-8 ovarian 89.6% | OVCAR-4 ovarian 97% | IGROV1 ovarian 87.9% | OVCAR-3 ovarian 118%

CCCCC(O)c1ccccc1 (centres undefined)
inactive: SK-MEL-2 melanoma 109% | EKVX NSCLC 110% | SN12C renal 109% | UO-31 renal 94.2% | TK-10 renal 106% | ACHN renal 110% | CAKI-1 renal 99.7% | A498 renal 95.8% | CCRF-CEM leukemia 107% | MOLT-4 leukemia 101% | SR leukemia 98% | RPMI-8226 leukemia 108% | OVCAR-8 ovarian 93.8% | OVCAR-5 ovarian 115% | OVCAR-4 ovarian 100% | SK-OV-3 ovarian 95.4% | IGROV1 ovarian 110% | OVCAR-3 ovarian 109% | HS 578T breast 116% | NCI/ADR-RES ovarian 99.3%

C/C(=C\c1ccc([N+](=O)[O-])cc1)C(=O)O
inactive: SK-MEL-2 melanoma 110% | EKVX NSCLC 94.7% | SN12C renal 99% | UO-31 renal 95.3% | TK-10 renal 105% | ACHN renal 98% | CAKI-1 renal 95.6% | A498 renal 81.7% | CCRF-CEM leukemia 87.6% | MOLT-4 leukemia 102% | SR leukemia 96.3% | RPMI-8226 leukemia 95.8% | OVCAR-8 ovarian 99.2% | OVCAR-5 ovarian 104% | OVCAR-4 ovarian 99.2% | SK-OV-3 ovarian 104% | IGROV1 ovarian 110% | OVCAR-3 ovarian 110% | HS 578T breast 101% | NCI/ADR-RES ovarian 109%

CCCCC1C(=O)N(c2ccccc2)N(c2ccccc2)C1=O
inactive: SK-MEL-2 melanoma 98.7% | EKVX NSCLC 105% | SN12C renal 96.2% | UO-31 renal 90.4% | TK-10 renal 103% | ACHN renal 102% | CAKI-1 renal 103% | A498 renal 125% | CCRF-CEM leukemia 95.8% | MOLT-4 leukemia 107% | SR leukemia 103% | RPMI-8226 leukemia 96.6% | OVCAR-8 ovarian 103% | OVCAR-4 ovarian 117% | SK-OV-3 ovarian 105% | IGROV1 ovarian 106% | OVCAR-3 ovarian 115% | HS 578T breast 114% | NCI/ADR-RES ovarian 103%

CCOC(=O)CCCC(=O)OCC
inactive: SK-MEL-2 melanoma 111% | EKVX NSCLC 108% | SN12C renal 114% | UO-31 renal 89.7% | TK-10 renal 101% | ACHN renal 105% | CAKI-1 renal 95.2% | A498 renal 92.1% | CCRF-CEM leukemia 110% | MOLT-4 leukemia 101% | SR leukemia 102% | RPMI-8226 leukemia 113% | OVCAR-8 ovarian 103% | OVCAR-5 ovarian 101% | OVCAR-4 ovarian 101% | SK-OV-3 ovarian 96.7% | IGROV1 ovarian 102% | OVCAR-3 ovarian 102% | HS 578T breast 96.2% | NCI/ADR-RES ovarian 106%
